# Assay outcomes (PubChem)
# In the library only some 4.9% were active in any assay of this set; here they are far more common.
# NALP3 yeast inh – blocks the NALP3 inflammasome reconstituted in yeast; Yeast reconstituted NLRP3/ASC/caspase-1, beta-gal luminescence, 24 h; inhibition, % at 10 µM; 330,000 compounds, 0.39% hits; AID 2825;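 active = inhibition of 50% or more; inactive = inhibition below 50%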;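 also: plate controls were induced DMSO wells for no effect and uninduced yeast grown without galactose for full effect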
# tim23-1 inh – inhibits growth of tim23-1 mutant yeast; 330,000 compounds, 1.3% hits; S. cerevisiae tim23-1 growth, BacTiter-Glo luminescence, 24 h; inhibition, % at 20 µM;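 active = growth inhibition of the mutant yeast at or above 50%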;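 also: temperature-sensitive mutant grown at 25 °C; plate controls were DMSO-treated mutant yeast for no effect and medium wells lacking yeast for full effect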
# tim10-1 inh – growth inhibitors of tim10-1 mutant yeast; S. cerevisiae tim10-1 ts strain growth, BacTiter-Glo, 24 h; inhibition, % at 20 µM; 330,000 compounds, 2.2% hits;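 active = inhibition of at least 40%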;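 also: mutant grown at 25 °C; 0% = DMSO wells with yeast and 100% = wells holding no yeast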
# TIM10 inh – TIM10 yeast growth inhibition; S. cerevisiae TIM10 strain growth, BacTiter-Glo luminescence, 24 h; inhibition, % at 10 µM; 330,000 compounds, 1.4% hits; AID 463195;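 active = inhibition of 40% or more at the single tested concentration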;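 also: wild-type TIM10 isogenic control strain grown at permissive 25 °C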
# SKKanGAS inh – inhibitors of SKKanGAS S. pyogenes growth in kanamycin (SK-promoter or general growth effect); AID 1662; 300,000 compounds, 1.3% hits; inhibition, % at 7.5 µM; BacTiter-Glo, 6 h;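 active = mean replicate score, as percent of positive control median, at least 50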;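 also: strain carries kanamycin resistance gene driven by streptokinase promoter and grows in 40 µg/ml kanamycin; loss of luminescence reflects streptokinase promoter inhibition or plain growth inhibition; 0% = median of DMSO wells and 100% = positive control at its reference dose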
# NALP1 yeast inh – NALP1 inhibition; inhibition, % at 10 µM; S. cerevisiae NALP1/ASC/caspase-1 growth, X-gal OD620, 72 h; 280,000 compounds, 0.61% hits; in the data active = inhibition mostly above about 24%, no sharp cut-off; inactive = mostly below about 32%
# tim10-1 conf – confirmation of tim10-1 mutant yeast growth inhibitors. shares compounds with tim10-1 inh. S. cerevisiae tim10-1 ts strain growth, BacTiter-Glo, 24 h. inhibition, % at 20 µM. 7,400 compounds, 56% hits. AID 463213;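 active = inhibition of yeast growth at or above a set limit in either of two repeat tests at 20 µM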;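 also: tim10-1 mutant grown at permissive 25 °C to find synthetic lethal compounds; 0% = DMSO yeast wells and 100% = medium wells without yeast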
# Starred values were filed as active, the others as inactive; ? = inconclusive; · = not tested or not shown; ! = not active in a repeat.
SMILES,NALP3 yeast inh,tim23-1 inh,tim10-1 inh,TIM10 inh,SKKanGAS inh,NALP1 yeast inh,tim10-1 conf
CC(C(=O)NCc1ccccc1)N1C(=O)c2ccccc2C1=O (stereo not given),17.2,-1.6,-13.7,-3.2,0.4,15.1,·
COc1ccc(C(=O)OCn2nnc3ccccc3c2=O)cc1OC,30.1,-13.9,-23.2,-4.2,-6.5,6.8,·
N/C(=N\OC(=O)CCCOc1ccccc1)c1cccc(Br)c1,5.1,21.6,33.5,30.7,7.6,0.7,·
O=C(c1ccc(CSc2ccccc2)cc1)N1CCN(c2ccccc2)CC1,21.0,31.5,45.4*,6.6,7.4,10.1,40.4*
CCOC(=O)c1ccc(NC(=O)Nc2ncccc2C)cc1,11.0,-8.0,-7.4,-2.3,11.2,-7.7,·
CCSc1nnc(NC(=O)CN2C(=O)N(C)C3(CCCCC3)C2=O)s1,24.9,9.3,96.6*,10.1,·,·,13.3
Cc1cc(C)nc(Sc2ccc([N+](=O)[O-])cc2[N+](=O)[O-])n1,-0.9,42.7,47.1*,9.4,1.3,1.8,30.2*
CC(C)CC(=O)c1c(O)c(C=O)c(O)c2c1O[C@@]1(C)[C@@H](C2)C[C@H]2C[C@@H]1C2(C)C,15.1,16.1,11.5,8.9,·,·,·
N#CCSc1nc2c(c(C3CC=CCC3)c1C#N)CCC2 (stereo not given),28.8,31.0,47.2*,5.9,5.7,39.7,35.1*
Cc1scc(C(=O)N/N=C/c2ccc([N+](=O)[O-])o2)c1C,17.6,46.5,46.2*,37.4,-1.0,-0.5,16.4
CCCCCCCN1N=C(C)C(C(=O)c2ccccc2)C1=O (stereo not given),23.2,8.9,13.3,-10.2,?,-4.8,·
C=CC[n+]1c(/C=C/c2ccc(OC(C)=O)c(OC)c2)ccc2ccccc21,24.9,33.7,56.9*,20.8,19.7,17.6,38.2*
COc1cc(OC)c(C(=O)OCC(=O)Nc2nnc(-c3ccccc3)o2)cc1OC,11.1,15.8,21.0,-12.0,·,·,·
CC1=C(C)CC(C(=O)Nc2nccs2)C(C(=O)O)C1 (stereo not given),15.8,3.9,-6.9,16.4,-0.1,19.5,·
Cc1csc(N/N=C/c2ccc(O)c([N+](=O)[O-])c2)n1,-5.6,40.2,50.5*,30.0,7.4,-12.5,33.0*
Cc1ccc(C(=O)OCC(=O)NC2CCCC2)cc1,11.3,3.9,-0.5,7.7,1.8,11.8,·
O=C(CC12CC3CC(CC(Br)(C3)C1)C2)NC1CCCC1,10.5,9.8,13.8,-8.3,0.0,6.2,·
COc1cc(/C=C2/CCc3ccccc3C2=O)cc(OC)c1OC,18.4,41.9,40.7*,39.6,-12.0,46.4,29.2
C/C(=N\NC(=O)Cc1csc(N2CCOCC2)n1)c1ccc(Cl)c(Cl)c1,9.8,17.5,41.3*,38.7,-0.8,-6.1,18.6
COc1cc2c(cc1NC(=O)COC(=O)[C@@H](NC(=O)c1ccccc1F)C(C)C)oc1ccccc12,16.0,20.4,40.4*,21.0,21.4,22.2,20.4
O=C(NC1CCCCC1)C(c1cccs1)N(Cc1cccs1)C(=O)c1cccs1 (stereo not given),-10.7,24.9,45.4*,27.4,0.8,2.7,26.5*
CC(C)C(=O)N1CCC2(CC1)Oc1ccc(F)cc1C(=O)C21CC(c2ccc(Cl)cc2)=NO1 (stereo not given),5.0,6.5,46.9*,-15.6,8.8,14.1,21.5
O=c1[nH]c(NCCO)nc2c1C1(CCCCC1)Cc1ccccc1-2,23.6,33.9,38.6,17.6,·,4.1,·
Fc1ccccc1CNc1cc(Cl)cc(Cl)c1,-9.8,26.1,59.0*,20.3,72.7*,8.3,65.5*
COc1ccc(NC(=S)NC2CCCC2)c(OC)c1,5.0,18.6,11.1,4.8,-2.9,15.1,·
SMILES,NALP3 yeast inh,tim23-1 inh,tim10-1 inh,TIM10 inh,SKKanGAS inh,NALP1 yeast inh,tim10-1 conf
O=C(CSc1ccccc1F)NNC(=O)c1cncc(Br)c1,12.7,-8.2,-20.0,1.3,·,·,·
N/C(=N\OC(=O)C1CCCCC1)c1cccc([N+](=O)[O-])c1,12.2,31.3,47.3*,25.8,·,12.7,49.0*
FC(F)Oc1ccc(/C=N/c2c(-c3ccc(OC(F)F)cc3)nc3n2CCS3)cc1,7.0,9.3,47.4*,5.9,9.5,48.5,23.9
COc1cc(C2c3c(c(C)c(C)oc3=O)Oc3c(C)c(C)oc(=O)c32)ccc1OS(=O)(=O)c1ccc(C)cc1,21.3,19.3,13.6,2.7,·,·,·
CC(=O)N1CCOc2ccc(S(=O)(=O)N3CCN(c4cc(C)ccc4C)CC3)cc21,9.2,33.9,43.1*,14.7,4.7,9.9,33.9*
Cc1cc(-c2ccc(C)c(S(=O)(=O)N3CCN(c4ccccn4)CC3)c2)on1,20.4,39.2,42.1*,18.4,-2.0,13.2,31.8*
COc1ccccc1OCCCn1cc(C#N)c2ccccc21,23.5,15.6,19.7,-4.4,28.0,14.4,·
CC(C)c1ccc(NC(=O)N2CCN(S(=O)(=O)c3ccccc3)CC2)cc1,18.3,21.9,41.3*,5.2,-3.6,1.1,14.6
CSc1ccc(/C=N/N2CCN(Cc3ccc(Cl)cc3)CC2)cc1,9.8,21.6,13.3,10.2,-4.2,12.5,·
Cn1c(=S)n(/N=C/c2ccc3c(c2)OCO3)c2ccccc21,12.2,0.2,6.7,-6.6,·,5.7,·
O=C(NCCCN1CCOCC1)c1ccc2c(=O)n(Cc3ccc(Cl)cc3)c(=S)[nH]c2c1,21.0,12.5,0.2,7.0,3.2,-23.3,·
O=C(CSCc1cccc(F)c1)N1CCN(c2ccccc2)CC1,23.5,23.4,42.7*,11.3,-3.3,7.9,14.6
S=c1[nH]c2ccc3ccccc3c2[nH]1,18.0,20.7,19.3,17.0,-2.8,12.6,·
Cc1csc(=N)n1-c1ccc(Cl)cc1,12.5,39.8,48.3*,19.0,8.2,13.4,23.4
COc1cc(CCC(=O)Nc2c(C(=O)N3CCN(c4ccccc4OC)CC3)oc3ccccc23)on1,2.3,38.8,42.4*,24.3,-3.5,14.5,10.0
Cc1cccn2cc(CSc3nnc(Nc4ccc(C(C)C)cc4)s3)nc12,16.1,16.4,44.9*,16.9,-8.9,17.7,28.1
COc1ccc(NC(=O)CN(C)C(=O)c2cn(-c3ccccc3)nc2-c2ccc(Cl)cc2)cc1,9.4,36.1,40.6*,13.6,21.7,·,20.5
COC(=O)c1ccccc1NC(=O)C1CCCC1,-9.0,8.3,26.6,4.9,-8.7,-15.2,·
O=C(c1ccoc1)N1CCC2(CC1)Oc1ccc(Cl)cc1C(=O)C21CC(c2ccc(Cl)cc2)=NO1 (stereo not given),15.7,30.0,53.5*,27.4,14.4,1.7,41.1*
CC1CCC2C(=O)N(c3ccccc3OC(=O)c3ccccc3)C(=O)C2C1 (stereo not given),-10.4,35.4,28.4,10.2,2.3,2.8,·
COc1ccc(N(CC(=O)NCCSCc2ccccc2Cl)S(C)(=O)=O)cc1Cl,20.2,12.0,2.4,-5.8,44.7,14.2,·
CS(=O)(=O)c1ccccc1-c1csc(N2CCC(C(N)=O)CC2)n1,16.7,4.2,5.8,4.6,·,·,·
